This passage reports growth results from PubChem BioAssay (NCI).

This is part of a sample that, as a whole, favours compounds with a hit. Of some 83,000 tested, about 20% had one in any assay.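 96-well plates, one dose, 48 hours. Percent growth reported; active if below 10.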 Values without a mark were called inactive. Calls of active or inactive are those of the source.

This assay relates to NCI/ADR-RES ovarian. In words: NCI-60 one-dose screen, 48 h (100 = growth as untreated, 0 = no growth, -100 = all killed). Particulars: 10 µM unless noted.
As to `COc1ccc(NC(=O)c2sc3c(=O)[nH]c(C(F)(F)F)nc3c2C)cc1`, the growth was 102%.
With `O=C(Nc1cccc(Cl)c1)Nc1ccccc1Cl`, the growth was 80.6%.
To `NC(=O)N/N=C\c1ccc([N+](=O)[O-])o1` belongs 95.1%; to `CCN(CC)Cc1cc(Nc2ccnc3ccc(OC)cc23)ccc1O`, 35.8%; to `CC(C)(C)c1nn(-c2ccccc2)c2c1C(=O)CSC(c1ccc3c(c1)OCO3)N2` (centres undefined), 88.2%.
The value for `CN(C)N1C(=O)c2c(Cl)c(Cl)c(Cl)c(Cl)c2C1=O` was 101%; that for `O=c1c2cc(Cl)ccc2oc2ccc(OCCCCCN3CCCCC3)cc12` was 71%; that for `C=CCOc1ccc2c(C)cc(=O)oc2c1` was 104%.
To `O=C(CSc1nc2c(n1Nc1ccccc1)-c1ccccc1SC2)Nc1nccs1` belongs 90.4%.
In the case of `CC(C)CC1NC(=O)C(CC(C)C)N(CO)C1=O` (centres undefined), the growth was 117%.
The value for `CCn1c(=O)c(C(=O)NCCCO)c(O)c2ccccc21` was 111%; that for `COc1cc(NCC(O)CN(CC(C)C)CC(C)C)c2ncccc2c1` (centres undefined) was 92.4%.
On to `CC(=O)Nc1ccc(/C=N/N2CCCCCC2)cc1`, for which the growth was 103%.
The value for `O=c1oc2ccccc2cc1-c1cc(-c2ccc(-c3cc(-c4cc5ccccc5oc4=O)nc(-c4cc5ccccc5oc4=O)c3)cc2)cc(-c2cc3ccccc3oc2=O)n1` was 108%; that for `CCN(CC)c1ccc(/C=N/N=C(N)N)cc1` was 93%.
The value for `CCOC(=O)C(Cc1ccccc1)n1c(O)c(/C=N/c2ncc(Cc3ccc(Cl)cc3Cl)s2)sc1=S` (centres undefined) was 5.71% (active); that for `COc1ccc(-c2cnc(-c3ccncc3-c3cccc(OC)c3)o2)cc1` was 10.1%; that for `Cc1ccc(OC2=C(C#N)C(=N)N3C(=NN2)Sc2c(C)ccc(C)c23)cc1` was 101%.
Consider `CN1C(=O)NC(Cc2c[nH]c3c(Cl)cccc23)C1=O` (centres undefined), for which the growth is 100%.
To `C[C@@H]1N=C(c2ccc3ccccc3c2)Nc2nc3ccccn3c2C1=O` belongs 44.5%; to `O=[N+]([O-])c1ccc(N=Nc2c(NNc3ccc([N+](=O)[O-])cn3)cc(S(=O)(=O)O)c3ccccc23)nc1`, 79.5%; to `CS(=O)(=O)c1ccc(C(=O)N/N=C/c2ccccc2Cl)cc1`, 106%.
To `CC1=C(O)C(=O)CC1` belongs 106%; to `O=C(N/N=C/c1ccc([N+](=O)[O-])cc1)c1ccccc1Nc1ccnc(C(F)(F)F)c1`, 71.9%.
To `Cc1ccc(C(CN(C)C)C(=O)c2ccccc2)cc1` (centres undefined) belongs 49.7%; to `Nc1c(C(=O)C[C@@H](N)CO)ccc2c1C(=O)CCO2`, 61.2%; to `Cc1ccncc1NC=O`, 107%.
With `Cc1c2c(cc3c1[nH]c1ccccc13)C=NCC2`, the growth is 85.6%.
To `O=S1(=O)NCCCN1CCNc1nccc(-c2c(-c3cccc(O)c3)nc3sccn23)n1` belongs 116%; to `CCc1c(C)c2ccc(O)c(-c3cc(-c4ccccc4)c(C#N)c(=O)[nH]3)c2oc1=O`, 99.9%; to `COc1ccc2nc3cc(Cl)ccc3c(NC(=O)CSc3ccc(Cl)cc3)c2c1`, -65% (active).
Turning to `C=CC(=O)N1CN(C(=O)C=C)CN(C(=O)C=C)C1`, the growth was 70.8%.
To `CCCC(CCC)(C(N)=O)C(=O)O` belongs 107%; to `C=CCCCCOc1cccc(/C=C2\N=C3SCCCN3C2=O)c1`, 95.6%.
